Bioassay records: PubChem, The Scripps Research Institute Molecular Screening Center
SRC1 TRFRET art = flags TR-FRET format artefacts in PPARgamma SRC-1 recruitment agonist screen. TR-FRET detection artefact counter-screen, emission ratio; active compounds read high. TR-FRET ratio at 8 µM. AID 1051. hit rate 0.34% among 99,000; in the data active = TR-FRET ratio above about 2300
PPARg SRC-1 ag = promotes SRC-1 coactivator recruitment by human PPARgamma. AID 631. P37231. hit rate 0.41% among 200,000. PPARgamma-SRC-1 coactivator recruitment biochemical assay. activation, % at 8 µM; in the data active = activation above about 19%;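 also: 0% = DMSO and 100% = reference agonist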
Target sequence (P37231 whole entry, looked up): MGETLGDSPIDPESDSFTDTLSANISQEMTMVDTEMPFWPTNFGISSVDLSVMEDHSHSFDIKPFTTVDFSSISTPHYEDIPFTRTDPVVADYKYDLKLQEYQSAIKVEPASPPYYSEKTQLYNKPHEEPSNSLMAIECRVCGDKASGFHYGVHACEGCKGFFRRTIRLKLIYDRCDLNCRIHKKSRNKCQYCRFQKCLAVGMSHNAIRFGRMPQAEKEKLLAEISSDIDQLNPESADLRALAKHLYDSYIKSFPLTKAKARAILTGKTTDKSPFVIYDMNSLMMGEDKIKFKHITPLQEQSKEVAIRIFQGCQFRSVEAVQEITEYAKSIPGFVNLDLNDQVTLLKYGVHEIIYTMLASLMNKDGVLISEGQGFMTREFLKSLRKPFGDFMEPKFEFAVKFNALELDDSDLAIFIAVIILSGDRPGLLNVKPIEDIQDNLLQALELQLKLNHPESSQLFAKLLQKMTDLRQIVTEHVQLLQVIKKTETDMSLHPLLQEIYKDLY
SRC3 TRFRET art = TR-FRET artefact, counter-screen to PPARgamma/SRC-3 agonist assay. TR-FRET ratio at 8 µM. hit rate 0.39% among 99,000. PPARgamma/SRC-3 format; active compounds read high; in the data active = TR-FRET ratio above about 2000
PPARg SRC-3 ag = promotes SRC-3 coactivator recruitment by human PPARgamma. biochemical PPARgamma/SRC-3 coactivator recruitment assay. AID 731. activation, % at 8 µM. hit rate 0.26% among 200,000; in the data active = activation above about 23%;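 also: 0% = DMSO and 100% = reference agonist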
PPARg SRC2 recr = promotes SRC-2 coactivator recruitment by human PPARgamma | activation, % at 8 µM | PPARgamma LBD-SRC-2 recruitment, biochemical | P37231 | hit rate 0.34% among 200,000;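 also: 0% = vehicle and 100% = reference agonist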
SRC2 TRFRET art = flags TR-FRET format artefacts in PPARgamma SRC-2 recruitment agonist screen; hit rate 0.4% among 200,000; AID 1049; TR-FRET artefact counter-screen; active compounds read high; TR-FRET ratio at 8 µM; in the data active = TR-FRET ratio above about 2000
PPARg SRC2 ag = human PPARgamma SRC-2 recruitment agonism, confirmation; shares compounds with PPARg SRC-3 ag; biochemical SRC-2 recruitment by PPARgamma; activation, % at 8 µM; hit rate 52% among 790; AID 1297;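 also: 0% = vehicle alone and 100% = reference agonist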
PPARg SRC1 conf = human PPARgamma SRC-1 recruitment agonism, confirmation; shares compounds with PPARg SRC-3 ag; PPARgamma–SRC-1 coactivator recruitment biochemical assay; hit rate 43% among 790; activation, % at 8 µM; in the data active = activation above about 20%;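 also: 0% = vehicle wells and 100% = reference agonist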
PPARg SRC3 conf = human PPARgamma SRC-3 recruitment agonism, confirmation | activation, % at 8 µM | hit rate 29% among 790 | shares compounds with PPARg SRC-3 ag | biochemical PPARgamma-SRC-3 coactivator recruitment, agonist mode; in the data active = activation above about 24%;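 also: 0% = vehicle wells and 100% = reference agonist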
* = called active by the depositor; . = not tested or not shown. Only some compounds are listed: those with a hit (about 0.84% of all), similar ones and a draw of the others. Rule as the data show it, unless noted: active = activation above about 22%; inactive = the rest.

SMILES	SRC1 TRFRET art	PPARg SRC-1 ag	SRC3 TRFRET art	PPARg SRC-3 ag	PPARg SRC2 recr	SRC2 TRFRET art	PPARg SRC2 ag	PPARg SRC1 conf	PPARg SRC3 conf
Cc1ccc(NC(=O)CSc2nnc(-c3cccs3)o2)cc1S(=O)(=O)N(C)C	1789	2.7	1451	-2.4	3.0	1440	.	.	.
Cc1cc2nc(-c3ccc(SCC(=O)Nc4ccc(S(=O)(=O)N5CCCC5)cc4)nc3)[nH]c2cc1C	3103*	30.7*	3472*	20.0	38.6*	3000*	78.8*	62.0*	49.5*
Cc1ccc(NC(=O)COC(=O)CNC(=O)c2ccco2)cc1	1715	15.4	1492	2.6	0.1	1603	.	.	.
Cc1ccc(S(=O)(=O)NCC(=O)OCC(=O)c2ccc(Br)s2)cc1	.	36.2*	.	66.2*	55.1*	1836	51.2*	31.7*	34.8*
O=C1c2ccccc2C(=O)c2c1ccc(C(=O)N1CCCCC1)c2NCCO	.	21.1*	.	20.6	4.6	1568	13.3	8.4	5.5
CC(=O)Nc1ccc(C(=O)Nc2nc(-c3cccnc3)cs2)cc1	1713	10.9	1482	1.0	-5.3	1466	.	.	.
COc1ccc(CNC(=O)c2cc(-c3ccncc3)nc3c(C)cc(C)cc23)cc1OC	1714	-2.9	1334	0.5	-0.8	1301	.	.	.
C=CCn1c(NS(=O)(=O)c2ccccc2)c(S(=O)(=O)c2ccc(C)cc2)c2nc3ccccc3nc21	1803	38.8*	1561	47.7*	24.4*	1450	4.1	6.9	10.1
O=C1CCCN1CCCNC(=S)Nc1ccc(Nc2ccccc2)cc1	2144	23.8*	1767	10.6	13.9	1621	9.4	5.2	4.6
C(=N\Nc1nc2ccccc2[nH]1)/c1cccs1	.	14.8	.	28.2*	10.0	1564	10.3	10.9	6.6
O=C(/C=C\c1ccc2c(c1)OCO2)Nc1nnc(SCC(=O)OCc2ccccc2)s1	1889	1.4	1419	-6.0	-10.1	1537	.	.	.
Cc1cc(-c2sccc2Br)nc(-n2cccc2)n1	2236	22.1*	2170*	9.6	10.6	1890	18.1	14.2	12.9
O=C(CSc1nc2ccccc2o1)Nc1nc2ccccc2s1	.	1.5	.	8.2	7.0	1507	.	.	.
CC(C)CC(=O)NC(=S)Nc1cccc2nsnc12	5013*	135.4*	4035*	62.1*	86.8*	3677*	136.6*	104.9*	81.0*
CCOC(=O)C1CCN(C(=O)CSc2c3c(nc4ccccc24)CCC3)CC1	1938	17.1	1925	9.5	23.2*	1921	24.2*	12.8	13.5
CC1=CC(C)(C)N(C(=O)CNC2CCCCC2)c2cc(C)ccc21	1702	-0.2	1542	0.2	0.8	1545	.	.	.
CCc1c(C)sc(NC(=O)c2ccccc2[N+](=O)[O-])c1C(N)=O	1600	8.4	1542	1.2	0.4	1692	.	.	.
O=C(CSc1ncnc2c1oc1ccccc12)Nc1cccc(C(F)(F)F)c1	.	20.8*	.	29.0*	35.3*	2069*	30.2*	20.2*	17.9
Cc1ccnc(NC(=O)CCCOc2cc(=O)n(C)c3ccccc23)c1	.	-7.3	.	-4.4	-0.8	1577	.	.	.
O=C(O)c1cnn(-c2ccccc2)c1-n1cccc1	.	2.9	.	13.6	7.0	1618	.	.	.
COc1ccccc1-n1c(SCC(=O)NC(C)(C)C)nc(O)cc1=O	.	5.7	.	4.1	6.0	1559	.	.	.
Nc1nc2ccc([N+](=O)[O-])c(N)c2s1	.	-1.2	.	8.4	0.5	1549	.	.	.
c1ccc(-n2nnc(-c3cccnc3)n2)cc1	1540	-2.9	1635	2.6	-1.0	1650	.	.	.
Clc1ccc(-c2ccc(-c3nn4c(-c5ccco5)nnc4s3)o2)cc1	.	9.7	.	-6.5	4.6	1589	.	.	.
COc1ccc(OC)c(C2C(C(=O)c3cccs3)=C(O)C(=O)N2c2cc(C)on2)c1 (stereo unspecified)	.	-6.2	.	-1.6	2.1	1544	.	.	.
SMILES	SRC1 TRFRET art	PPARg SRC-1 ag	SRC3 TRFRET art	PPARg SRC-3 ag	PPARg SRC2 recr	SRC2 TRFRET art	PPARg SRC2 ag	PPARg SRC1 conf	PPARg SRC3 conf
COc1ccc(C(=O)NCC(=O)NCC(=O)OCc2ccc(Br)cc2)cc1	1726	-1.6	1553	5.5	9.0	1543	.	.	.
Cc1ccc(-c2csc3nnc(SCC(=O)Nc4cccc(C)n4)n23)cc1	.	20.6*	.	9.8	9.6	1744	3.5	5.2	5.3
O=C(CSc1c2c(nc3ccccc13)CCC2)N1CCCC1	2117	7.7	1706	2.0	-0.3	1536	.	.	.
COc1ccc2c(c1)[nH]c(=O)c1sc3ccccc3c12	.	14.7	.	7.7	6.9	1661	.	.	.
Fc1cccc(-c2nnn3c2nc(Cl)c2ccccc23)c1	1805	2.0	1627	3.4	7.7	1572	.	.	.
O=C1CC(Sc2nnc(-c3ccccc3)o2)C(=O)N1c1ccccc1 (stereo unspecified)	.	19.8*	.	31.2*	39.1*	1657	28.2*	21.2*	15.7
CN(C)c1ccc(NC(=O)Oc2ccccc2)cc1	.	15.2	.	91.4*	58.4*	2246*	6.7	3.2	4.5
Cc1cccc(C(=O)N/N=C2/SCC(=O)N2Cc2ccccc2)c1	1651	-2.9	1504	1.4	-1.5	1603	.	.	.
CCOc1ccc(NC(=O)Nc2cc(-c3ccccc3)sc2C(=O)OC)cc1	1837	4.9	1594	-0.7	1.4	1494	.	.	.
Cc1cc(C2C(C#N)=C(N)Oc3n[nH]c(C)c32)c(C)s1 (stereo unspecified)	.	-2.0	.	5.7	3.7	1518	.	.	.
Cc1cc(C(=O)OCC(=O)N2CC(C)OC(C)C2)ccc1[N+](=O)[O-] (stereo unspecified)	1383	-1.5	1467	0.4	6.1	1615	.	.	.
COc1ccc(Br)cc1-c1nc(CCl)cs1	3749*	62.1*	3363*	42.2*	61.7*	3230*	58.6*	43.1*	41.3*
Cc1ccccc1OCCOc1ccccc1C=C(C#N)C#N	2244	20.5*	2057*	12.4	13.5	2050*	20.6	16.9	12.7
CCOC(=O)c1sc(NC(=O)CSc2nnc(C(C)C)n2C)nc1C	.	3.4	.	12.9	1.2	1699	.	.	.
Cc1nc2ncccn2c1-c1csc(Nc2ccc(N(C)C)cc2)n1	2311	15.9	1862	10.9	23.9*	1937	15.2	8.9	7.1
Cc1c(Br)c([N+](=O)[O-])nn1CC(=O)Nc1ccc(C(C)C)cc1	1742	-1.7	1328	3.6	-4.7	1358	.	.	.
CCOc1ccccc1N1CCN(c2nc(N)c(C#N)c(CC#N)c2C#N)CC1	.	7.9	.	29.4*	16.4	1666	2.6	1.4	1.7
